# Test results taken from PubChem BioAssay (Tox21).
# Inconclusive results are not listed. Where a call stands in place of a potency, no number is given. The source made the active and inactive calls. Calls come from the whole dose curve; as a rule, active = well fitted cell-killing curve with a large enough effect in the repeat runs; inconclusive = weak or mixed curves, or effect the other way; inactive = flat fitted curve, though single readings scatter.
# Experiment: qHTS assay to identify small molecule agonists of the TGF-beta/Smad signaling pathway - cell viability counter screen (AID 1346829); note: nearly all actives have a fitted effect of over 45% in size
# Details: SBE-bla HEK293T viability, CellTiter-Glo luminescence, 5 h; series mostly up to 76.8 µM
# Excerpt: National Center for Advancing Translational Sciences [NCATS]
# NIH Chemical Genomics Center [NCGC]
# U.S. Environmental Protection Agency [EPA]
# National Institutes of Environmental Health Sciences [NIEHS]
# National Toxicology Program [NTP]
# U.S. Food and Drug Administration [FDA]
# Transforming growth factor beta (TGF-beta) superfamily consists of a large number of structurally related dimeric proteins that act as hormones or local mediators in regulating a wide range of biological functions. This superfamily includes TGF-betas themselves, the bone morphogenetic proteins (BMPs) and the activins. These ligands induce oligomerization of serine/threonine receptor kinases and phosphorylate the cytoplasmic signaling molecules of Smad protein family. CellSensor SBE-bla HEK 293T cell line (Life Technologies, Carlsbad, CA), responsive to TGF-beta was used to screen Tox21 10K compound library for identification of agonists/antagonists of the Smad signaling pathway. This cell line contains a beta-lactamase reporter gene under control of the Smad binding element (SBE) stably integrated into HEK 293T cells. Also cytotoxicity of the compounds was tested in parallel by measuring the cell viability using CellTiter-Glo assay system in the same wells.
# Tox21 Assay Protocol Summary:
# SBE-bla HEK 293T cells were dispensed at 4,000/well in 6 uL of assay medium into black wall/clear-bottom 1536-well plates using a Multidrop Combi (ThermoFisher Scientific, Waltham, MA) dispenser. After the assay plates were incubated at 37 C and 5% CO2 for an overnight, 23 nL of compounds dissolved in DMSO, positive controls or DMSO only was transferred to the assay plate by a Pintool station (Kalypsys, San Diego, CA). The assay plates were incubated at 37 C and 5% CO2 for 5 hr. One uL of LiveBLAzer B/G FRET substrate (Life Technologies) was added using a Flying Reagent Dispenser (FRD, Aurora Discovery, San Diego, CA) and the plates were incubated at room temperature for 2 hr. Fluorescence intensity (405 nm excitation, 460 nm and 530 nm emissions) was measured using an Envision plate reader (PerkinElmer, Shelton, CT). For cytotoxicity read, 4 uL of CellTiter-Glo reagent (Promega Corporation, Madison, WI) was added to each well of the assay plates using FRD. After 30min incubation at room temperature, the luminescence intensity was measured using ViewLux plate reader (PerkinElmer).
# Potency is the fitted concentration of half-maximal effect.
row,Structure (SMILES),Potency
1,C/C=C(/C(=C/C)c1ccc(O)cc1)c1ccc(O)cc1,inactive
2,CC/C=C1/OC(=O)c2ccccc21,inactive
3,O=C1Cc2ccccc2N1c1c(Cl)cccc1Cl,inactive
4,CN1CC(=O)N2[C@H](c3ccc4c(c3)OCO4)c3[nH]c4ccccc4c3C[C@@H]2C1=O,inactive
5,O=C=Nc1ccc(Cl)c(Cl)c1,inactive
6,CCCCCCCCN,inactive
7,O=[N+]([O-])c1ccc(Nc2ccc(Nc3ccccc3)c(S(=O)(=O)O)c2)c([N+](=O)[O-])c1,inactive
8,CC[N+](CC)(CCNC(=O)C(=O)NCC[N+](CC)(CC)Cc1ccccc1Cl)Cc1ccccc1Cl,inactive
9,CCC1NC(=O)c2cc(S(N)(=O)=O)c(Cl)cc2N1 (stereo not given),inactive
10,CS(=O)(=O)c1ccc(-c2cn3ccccc3n2)cc1,inactive
11,O=C(O)CCCCCCCCCCCBr,inactive
12,CC(C)(c1ccccc1)c1ccccc1,inactive
13,CCOc1ccc(Cc2nccc3cc(OCC)c(OCC)cc23)cc1OCC,inactive
14,Cc1ccc2c(Br)cc(Br)c(O)c2n1,inactive
15,COc1cc(Nc2c(C#N)cnc3cc(OCCCN4CCN(C)CC4)c(OC)cc23)c(Cl)cc1Cl,inactive
16,Cc1ccc(C(C)(C)O)cc1,inactive
17,Brc1cc2ccccc2c2ccccc12,inactive
18,Nc1ncnc2c1ncn2[C@H]1CC[C@@H](CO)O1,inactive
19,O=C1NC(=O)c2cc([N+](=O)[O-])ccc21,inactive
20,CC(=O)Nc1ccc(C)cc1C,inactive

row,Structure (SMILES),Potency
1,Oc1cccc(O)c1O,inactive
2,O=C(/C=C/c1ccc(O)c(O)c1)O[C@@H]1C[C@@](OC(=O)/C=C/c2ccc(O)c(O)c2)(C(=O)O)C[C@@H](O)[C@@H]1O,inactive
3,O=C1c2ccccc2C(=O)c2c(O)c(O)cc(O)c21,inactive
4,O=C(O)CCc1nc(-c2ccccc2)c(-c2ccccc2)o1,inactive
5,C=C(C)CCCC(C)CCO (stereo not given),inactive
6,c1csc(SSc2cccs2)c1,inactive
7,Cc1cc(O)ccc1O,inactive
8,O=C(O)C[C@H](NC(=O)OCc1ccccc1)C(=O)O,inactive
9,C[C@@H](O)[C@H]1C(=O)N2C(C(=O)O)=C([C@H]3CCCO3)S[C@H]12,inactive
10,CN1CCCC(n2nc(Cc3ccc(Cl)cc3)c3ccccc3c2=O)CC1 (stereo not given),inactive
11,Cc1cccc(O)c1N,inactive
12,O=C1c2ccccc2C(=O)C1c1nc2ccccc2c(Br)c1O,inactive
13,CN1C(=O)N(c2ccccc2Br)Cc2cnc(Nc3ccc4c(c3)OCC(CO)O4)nc21 (stereo not given),34.7 µM (active)
14,CC[C@]1(O)C[C@H]2CN(CCc3c([nH]c4ccccc34)[C@@](C(=O)OC)(c3cc4c(cc3OC)N(C=O)[C@H]3[C@@](O)(C(=O)OC)[C@H](OC(C)=O)[C@]5(CC)C=CCN6CC[C@]43[C@@H]65)C2)C1,inactive
15,COc1ncnc(NS(=O)(=O)c2ccc(N)cc2)c1OC,inactive
16,Nc1ccc(N=Nc2ccccc2)c(N)c1,inactive
17,NC1[C@H]2CN(c3nc4c(cc3F)c(=O)c(C(=O)O)cn4-c3ccc(F)cc3F)C[C@@H]12 (stereo not given in full),inactive
18,CCOC(C)=O,inactive
19,C=C(C)C(=O)OCCCCCCCCCCCCC,inactive
20,O=C1c2ccccc2C(=O)N1CCc1noc(-c2ccc(CN3CCCCCC3)s2)n1,inactive
